# Screening data deposited in PubChem by National Center for Advancing Translational Sciences (NCATS).
# Compounds with a hit are over-represented: about 19% of the library has one in this group of screens.
# TGFb SMAD3 inh = inhibitors of TGF-b signaling; Potency, µM (top dose mostly 46.1 µM), for inactives: top-dose activity, negative = inhibition, actives largely listed as inhibitors; 410,000 tested, 1.2% active; HepG2 CAGA-GFP TGF-b/SMAD3 reporter, GFP fluorescence, 18 h; TGF-beta stimulated, 500 pg/mL final; further: potency means the concentration at half of the fitted maximal effect; on the % scale 0 is the no-effect control and ±100 the full control effect; nearly all actives have a fitted effect of over 65% in size
#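 First, reporter cells (HEPG2 CAGA-GFP) rested 2 h at 37 degrees C. Next, compounds were pinned in and TGF-beta added to 500 pg/mL final. After 18 h, GFP was imaged per cell and summed per well.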
# IL-1B inflam inh = inflammasome signaling inhibition, IL-1 beta readout; activity change, % at 57.5 µM; AID 743279; THP-1 LPS/ATP IL-1B secretion, AlphaLISA, 16 h; active compounds read low; 360,000 tested, 4.7% active; in the data active means activity change below about -50%; inconclusive means mostly about -30% to -49%; further: on the % scale 0 is the no-effect control and ±100 the full control effect
#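 Secreted IL-1B measured by AlphaLISA bead assay after 16 h compound exposure of THP-1 cells; compounds (final up to 57.5 uM) added 1 h before LPS (250 ng/mL) and ATP (1.25 mM) stimulation; lower signal means less secretion.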
# TDP1 cell noCPT = qHTS for Inhibitors of human tyrosyl-DNA phosphodiesterase 1 (TDP1): qHTS in cells in absence of CPT | 420,000 tested, 15% active | DT40 Tdp1-/- hTDP1 cells, no CPT, ATP luminescence, 48 h | Potency, µM (series often up to 46.2 µM), for inactives: top-dose activity change, negative = growth inhibition, usual class: inhibitors; further: potency means the concentration at half of the fitted maximal effect; on the % scale 0 is the no-effect control and ±100 the full control effect; nearly all actives have a fitted effect of over 55% in size
#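 Readout: luminescence from CellTiter-Glo after 30 min in the dark at RT. Cells: DT40 Tdp1-/- with stable hTDP1, 400/well. Exposure: compounds alone, ≥48 hr, 37 °C.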
# TDP1 cell CPT = growth inhibition of DT40 Tdp1-/-;hTDP1 cells with camptothecin (screen for TDP1 inhibitors) | chicken DT40 Tdp1-/-;hTDP1 cells + 20 nM CPT, ATP luminescence, 48 h | Potency, µM (top dose mostly 46.2 µM), for the others: at the highest dose activity change, negative = growth inhibition, hits mostly inhibitors | 420,000 tested, 12% active | AID 686979; further: potency means the concentration at half of the fitted maximal effect; on the % scale 0 is the no-effect control and ±100 the full control effect; nearly all actives have a fitted effect of over 55% in size
#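 Chicken DT40 Tdp1-/- cells complemented with human TDP1, 400 cells/well, exposed to compounds plus 20 nM camptothecin for at least 48 h at 37 C; viability read as ATP content by CellTiter-Glo luminescence.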
# S-ASM inh = inhibitors of human secretory acid sphingomyelinase; placental ASM, HMU-PC fluorogenic substrate, 60 min; 340,000 tested, 0.006% active; Potency, µM (highest dose often 57.5 µM), without a hit: at the highest dose activity change, negative = inhibition, usual class: inhibitors; AID 504937; further: potency means the concentration at half of the fitted maximal effect
# Target sequence (P17405 47-631 limits assumed): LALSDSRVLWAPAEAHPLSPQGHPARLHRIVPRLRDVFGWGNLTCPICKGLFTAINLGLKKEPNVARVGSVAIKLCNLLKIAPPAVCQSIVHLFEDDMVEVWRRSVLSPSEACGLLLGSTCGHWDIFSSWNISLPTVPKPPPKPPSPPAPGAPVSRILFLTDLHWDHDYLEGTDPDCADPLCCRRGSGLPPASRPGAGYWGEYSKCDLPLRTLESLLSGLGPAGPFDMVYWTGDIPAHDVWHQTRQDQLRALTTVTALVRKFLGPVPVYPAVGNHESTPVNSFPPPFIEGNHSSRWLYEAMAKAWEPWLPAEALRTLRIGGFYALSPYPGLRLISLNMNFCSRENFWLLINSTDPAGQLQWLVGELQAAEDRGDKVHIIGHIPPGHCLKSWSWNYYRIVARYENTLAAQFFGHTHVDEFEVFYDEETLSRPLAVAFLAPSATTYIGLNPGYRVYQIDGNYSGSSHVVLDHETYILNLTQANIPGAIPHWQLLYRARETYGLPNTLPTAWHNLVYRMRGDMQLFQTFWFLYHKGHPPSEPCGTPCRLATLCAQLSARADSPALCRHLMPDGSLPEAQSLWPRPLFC
#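 Fluorescence read-out (Ex 386 nm, Em 447 nm) after stopping the reaction at pH 10. Enzyme: ASM from human placenta; substrate HMU-PC0, 9 uM final; 60 min, 37 °C. Compound preincubation 10 min, ambient temperature.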
# HepG2 viability = HepG2 cytotoxicity, counter-screen for TGF-b inhibitors. Potency, µM (titrated, usually from 46.1 µM), without a hit: top-dose activity change, negative = cytotoxicity, actives largely listed as cytotoxic. HepG2 CAGA-GFP viability, ATP luminescence, 18 h. 410,000 tested, 0.76% active; further: potency means the concentration at half of the fitted maximal effect
#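 HepG2 CAGA-GFP cells (1000/well, DMEM with 1% FBS) received compound, then TGF-beta at 500 pg/mL final, and were incubated 18 hours at 37 degrees C. Viability was read by CellTiter-Glo luminescence. Media-only wells were set as complete cell-killing and DMSO as no toxicity.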
# Starred values were filed as active, the others as inactive; i = inactive; ? = inconclusive; . = no result given; [ ] = dose if it differs, or a comment. Unless noted, the call rests on the fitted dose curve; in most records, active means well fitted curve in the direction sought with a large enough effect; inconclusive means small, poorly fitted or top-dose-only effect, or another doubt; inactive means no such curve, though single readings can be large; an effect the other way counts as inactive or inconclusive.
SMILES,TGFb SMAD3 inh,IL-1B inflam inh,TDP1 cell noCPT,TDP1 cell CPT,S-ASM inh,HepG2 viability
COc1ccc(NC(=O)C2(C)Cc3c(-c4cccc(C(F)(F)F)c4)ccnc3O2)cc1OC (stereo not drawn),-13%,7,21µM*,16µM*,.,-17%
COC(=O)[C@]12CCCCC=C1N(Cc1ccccc1)C(=O)[C@H](CC(=O)N1CCCC1)C2,.,21,?,?,.,.
CCC(C(=O)NC1CCCC1)N(C(=O)c1snc(C(N)=O)c1N)c1ccc(C)cc1C (stereo not drawn),-3%,-8,18µM*,?,i,-9%
Cc1ccc(C)c(S(=O)(=O)N2CCCOC2CNC(=O)C(=O)NCCN2CCOCC2)c1 (stereo not drawn),0%,16,-17%,5%,3%,6%
Cc1ccccc1OCCCn1c(=O)sc2ccccc21,22%,6,-21%,14%,-2%,-2%
CCOc1ccccc1C1C(C(=O)OC)=C(N)OC2=C1C(=O)CCC2 (stereo not drawn),17%,12,-11%,-20%,13%,11%
S=C(NCc1ccccc1)Nc1ccc(Oc2ccccc2)cc1,?,-1,?,-15%,-1%,-38%
Cc1ccc(/C=C/c2onc(C)c2S(=O)(=O)N2CCC(C(=O)N3CCOc4ccc(C)cc43)CC2)cc1,-27%,.,?,?,.,0%
Cc1ccc(CN(C(=O)COc2ccc(Br)cc2)c2ccccn2)o1,-19%,.,16µM*,?,.,-12%
O=C(Cn1cc(/C=C\[N+](=O)[O-])c2ccccc21)Nc1ccccc1,8.9µM*,-96*,15µM*,21µM*,-7%,11µM*
COc1cccc(Cn2c(CNC(=O)C(C)C)nc3cccnc32)c1,-1%,.,13%,-10%,.,-13%
COc1ccc(C(=O)OCc2csc(C)n2)c(O)c1,24%,-7,0%,6%,-1%,7%
COc1ccc(S(=O)(=O)N(C)C[C@@H]2Oc3c(NS(=O)(=O)c4cn(C)cn4)cccc3C(=O)N([C@@H](C)CO)C[C@@H]2C)cc1,-1%,14,-6%,10%,-3%,-4%
CCCNC1=C(N(C(C)=O)c2cccc(F)c2)C(=O)c2ccccc2C1=O,?,-84*,2.1µM*,2.6µM*,-4%,7.9µM*
CC1=C(C(=O)N(C(C)C)C(C)C)CC(CC(=O)NC2CC2)C(=O)N1Cc1ccc(C(C)(C)C)cc1 (stereo not drawn),.,0,29µM*,?,.,.
Cc1ccc(NC(=O)C2(C)CCN2Cc2csc3ccccc23)cc1 (stereo not drawn),?,?,?,?,.,-40%
COc1ccc(NC(=O)C2CCCN(S(=O)(=O)c3ccccc3)C2)c(OC)c1 (stereo not drawn),0%,2,?,?,-1%,-19%
COc1cc(/C=N/NC(=O)c2cc(-c3ccc4c(c3)OCO4)n[nH]2)ccc1O,45%,-154*,?,?,-3%,-1%
COc1cc(-c2nc3n(c(=O)c2C#N)CCS3)cc(OC)c1OC,12%,1,-13%,21%,34%,-2%
Cc1ccc(-c2noc(-c3cccnc3N(C)Cc3ccc(Cl)cc3)n2)cc1,-17%,.,-17%,-18%,.,-3%
CCN(CC)c1c([N+](=O)[O-])c(=O)n(CC)c2ccccc12,-34%,0,21µM*,?,1%,-28%
COc1ccc(NC(=O)Cn2c(=O)n(-c3cccc(C)c3)c(=O)c3c2c2cc(C)ccc2n3C)cc1Cl,-17%,.,-27%,?,.,-18%
C#CCNC(=O)C[C@@H]1C[C@@]2(C(=O)OC)CCCCC=C2N(CCCCCCCC)C1=O,.,-13,23µM*,16µM*,.,.
Oc1ccc(/C=N/Nc2nccnc2Cl)cc1,0%,0,?,?,-1%,-78%
CCOC(=O)c1c(C)sc2c1N(C(=O)CN(CC)CC)c1ccccc1S2,-7%,-11,21µM*,?,-3%,-36%
SMILES,TGFb SMAD3 inh,IL-1B inflam inh,TDP1 cell noCPT,TDP1 cell CPT,S-ASM inh,HepG2 viability
CC(=O)N1c2c(cc(Br)cc2S(=O)(=O)Nc2c(C)n(C)n(-c3ccccc3)c2=O)CC1C (stereo not drawn),62%,20,-13%,-1%,6%,8%
COCCn1c(SCC(=O)N2CCCCC2)nc2c([nH]c3ccccc32)c1=O,2%,24,?,-30%,1%,-20%
COc1ccc(/C=N/N2CCOCC2)cc1O,-4%,7,-1%,12%,0%,3%
COCCn1c(SCC(=O)N2CCN(c3ccccc3)CC2)nc2c(c1=O)SC(C)C2 (stereo not drawn),2%,6,18µM*,21µM*,2%,1%
COc1ccc(OC)c(CNC(=O)C2CCN(S(=O)(=O)c3ccc4[nH]c(=O)oc4c3)CC2)c1,-23%,.,-23%,0%,.,-2%
CCOC(=O)C1CCN(Cc2cc(Cl)c3ccccc3c2O)CC1,?,-14,?,18µM*,5%,-3%
CCc1c(C)nc2nncn2c1NCc1ccc(OC)cc1,.,.,18µM*,16µM*,.,2%
COc1ccccc1OCC(=O)Nc1nc(-c2ccc(Br)cc2)ns1,-15%,.,-29%,-33%,.,-2%
Cc1cc[n+](CCC2CCCCC2)c2ccccc12,?,.,0.89µM*,1.3µM*,.,-31%
Cc1ccc(NC(=O)Cc2n[nH]c(=O)c3ccccc23)cc1S(=O)(=O)N1CCCCCC1,?,-9,16µM*,?,-8%,-21%
Cc1nc(NC(=O)c2ccc(Cl)cc2)sc1Cc1ccc2c(c1)OCO2,?,-7,3.7µM*,4.1µM*,-4%,-35%
Cc1oc(-c2cc(F)ccc2F)nc1CN1CCC(C(=O)N2CCOCC2)CC1,-13%,19,16%,13%,6%,-2%
O=C(Nc1ccccc1)OC1CCC2CC1CCC2OC(=O)Nc1ccccc1 (stereo not drawn),?,?,12µM*,13µM*,-8%,4%
